Pf growth 96h – P. falciparum growth inhibition at 96 hour, primary screen for plastid delayed-death inhibitors; P. falciparum luciferase reporter growth, 96 h; Potency, µM (doses to about 28.7 µM), inactives show at the top dose activity change, negative = inhibition, actives largely listed as inhibitors; 320,000 compounds, 6.9% hits; AID 504834; note: potency is the fitted concentration of half-maximal effect; % is set by controls: 0 for no effect and ±100 for the full control effect
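Cell-based qHTS: luciferase-tagged P. falciparum in erythrocytes (2% hematocrit, 0.05% parasitemia final) incubated with compounds for 96 hours, 37 C, 5% CO2; luciferase detection reagent then added and luminescence measured.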
Cycloheximide cs – counter-screen hit for Shiga toxin inhibitors, cycloheximide; cell reporter, cycloheximide protein synthesis inhibition counterscreen; max response, %; 300,000 compounds, 12% hits; AID 2314; in the data active = max response mostly above about 13%, no sharp cut-off; inactive = mostly below about 14%; note: read at 38.3 µM for the half of the compounds with a filed dose; 0% is about no effect
NS1 function inh – influenza NS1 inhibition | Potency, µM (highest dose often 46.1 µM), without a hit: top-dose activity, positive = more growth | 270,000 compounds, 0.4% hits | AID 2326; calls by dose curve; note: potency is the fitted concentration of half-maximal effect; actives are rising curves; nearly all actives have a fitted effect of over 50% in size
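In this qHTS, NS1 from influenza A is expressed in budding yeast, where it slows growth. Cells are switched from glucose to 2% galactose medium (pH 6.0, -URA), treated with compound, and growth recovery is read at OD600.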
Sm TGR inh – S. mansoni TGR enzyme inhibition; Q962Y6; 360,000 compounds, 3% hits; AID 485364; Potency, µM (titrated, usually from 114 µM), for the others: at the top dose activity change, negative = inhibition, hits mostly inhibitors; purified TGR, DTNB reduction, TNB absorbance 405 nm; note: potency is the fitted concentration of half-maximal effect; % is set by controls: 0 for no effect and ±100 for the full control effect; nearly all actives have a fitted effect of over 60% in size
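TGR 20 nM + NADPH 100 uM (dispensed conc.), cpd preinc 15 min RT; start with NADPH (500 uM addition) then DTNB (15 mM addition). Kinetic TNB absorbance, 405 nm filter. Four-parameter Hill fit across titration.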
Shiga inhibitor – inhibitors of Shiga toxin in Vero cells. Vero cells, Shiga toxin protein synthesis inhibition reporter. inhibition, % at 38.7 µM. 290,000 compounds, 9.2% hits. AID 2315; in the data active = inhibition mostly above about 28%, no sharp cut-off; inactive = mostly below about 43%; note: 0% is about no effect
Pf growth 48h – inhibits P. falciparum growth in the first generation, 48 h | P. falciparum luciferase growth in erythrocytes, 48 h | Potency, µM (doses to about 28.7 µM), for inactives: top-dose activity change, negative = inhibition, hits mostly inhibitors | 310,000 compounds, 5.9% hits | AID 504832; note: potency is the fitted concentration of half-maximal effect; % is set by controls: 0 for no effect and ±100 for the full control effect
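Luminescence readout; reporter = integrated firefly luciferase in P. falciparum. RBC culture at 2% hematocrit, 0.1% parasitemia final, 37 C/5% CO2; decreased signal taken as growth inhibition.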
An asterisk follows results filed as active; i = inactive; u = inconclusive; x = no result shown; + = active, no number. A selection: hits, their analogues and other compounds. The true share with any hit is near 21%. Unless noted, calls come from the whole dose curve; as a rule, active = well fitted curve in the direction sought with a large enough effect; inconclusive = small, poorly fitted or top-dose-only effect, or another doubt; inactive = no such curve, though single readings can be large; an effect the other way counts as inactive or inconclusive.

SMILES	Pf growth 96h	Cycloheximide cs	NS1 function inh	Sm TGR inh	Shiga inhibitor	Pf growth 48h
CC(=O)c1cccc(NC(=O)CSc2nnnn2C2CCCC2)c1	1.9%	-0.8	-0.6%	-18.6%	15.2	14.3%
COc1ccc(S(=O)(=O)N2CCN(C(=O)c3cc(C)on3)CC2)cc1	u	x	x	-10.6%	x	5.3%
NC1=NC[C@H](Cc2ccc(O)cc2)N1CCC12CC3CC(CC(C3)C1)C2	1.85µM*	-3.0	2.7%	16.4%	-3.4	2.94µM*
CC1CCC(=O)N(CCOc2ccccc2)CC1 (stereo not drawn)	-33.6%	38.5*	-11.5%	8.3%	57.7*	97.7%
Cc1ccc(CNC(=O)CCc2c(C)nc3nc(C)nn3c2C)cc1	x	x	x	-8.5%	x	x
CC1(C)N(OCc2ccccc2)C(=O)C(=O)N(OCc2ccccc2)C1(C)C	x	-8.3	1.6%	-4.4%	-17.9	-13.5%
O=C1c2ccccc2C(=O)C1c1ccnc2ccccc12	i	37.5*	-5.0%	-12.5%	92.7*	459.6%
CCn1cc(C(=O)N2CCCCC2)c(=O)c2cc(S(=O)(=O)N3CCC(C)CC3)ccc21	4.8%	22.8*	-0.3%	-20.1%	9.7	u
C=CCn1c(SCC(=O)Nc2ccccc2OC)nnc1-c1ccco1	-28.0%	-2.1	-12.0%	44.7µM*	-1.5	-24.6%
COC(=S)N/C(=N\S(=O)(=O)c1ccc(Cl)cc1)c1ccccc1	3.1%	-1.7	0.0%	-0.5%	-6.8	23.4%
Cc1ccc2nc(Cl)c3cc(C(=O)N4CCCC(C)C4)sc3c2c1 (stereo not drawn)	x	x	x	4.7%	x	x
O=C(O)c1ccc(N/N=C/C2=Cc3ccccc3OC2)cc1	111.2%	41.0*	-50.7%	u	72.6*	218.4%
CS(=O)(=O)N1CCc2cc(C(=O)Nc3ccc(Cl)cc3)ccc21	55.3%	16.8*	-3.8%	-15.5%	13.0	-19.9%
O=C(COC(=O)c1n[nH]c2ccccc12)Nc1ccc([N+](=O)[O-])cc1	14.2%	10.5	u	-1.2%	22.7*	0.0%
COP(=O)(OC)C(Nc1ccc(C)cc1)c1ccc([N+](=O)[O-])cc1 (stereo not drawn)	24.2%	44.0*	-1.0%	1.3%	24.6*	40.6%
CN(C(=O)COC(=O)c1ccc2ccccc2n1)C1CCS(=O)(=O)C1 (stereo not drawn)	30.0%	1.1	5.3%	0.8%	-8.1	6.0%
CC(=O)/C(=N/Nc1ccc(Br)cc1)N1CCCc2ccccc21	1.7%	6.0	-55.6%	0.0%	-5.2	15.9%
CSc1cccc(NS(=O)(=O)c2ccc3c(c2)oc(=O)n3C)c1	11.7µM*	-6.5	-31.5%	0.0%	-12.8	x
COc1ccccc1CCC(=O)Nc1ncc(C)s1	42.5%	9.5	4.2%	2.8%	34.3	56.5%
CCN(CC)c1ccc(N2C(=O)/C(=C/c3cccs3)SC2=S)cc1	0.0%	-4.1	-7.7%	0.0%	5.1	71.3%
O=C(Nc1cccc2ccccc12)N1CCCN(c2c(Cl)cncc2Cl)CC1	5.86µM*	-1.3	-5.1%	10.5%	-6.7	u
O=C(Nc1ccc(Cl)cc1)OCCN1CCN(Cc2ccccc2)CCC1=O	x	34.1*	x	x	+	x
CS(=O)(=O)N1CCc2cc(NC(=O)c3ccc(Cl)cc3Cl)ccc21	-27.4%	20.6*	x	1.1%	43.6	-4.7%
Nc1c(C(=O)c2ccccc2)oc2ccc(Br)cc12	u	27.7*	-7.9%	6.4%	82.9*	158.9%
COc1ccc(CC(=O)OCCc2cc3cc(OC)c(OC)cc3c(=O)o2)cc1	u	x	x	7.08µM*	x	u
SMILES	Pf growth 96h	Cycloheximide cs	NS1 function inh	Sm TGR inh	Shiga inhibitor	Pf growth 48h
Cc1cccc(-n2ncc3c2CCCC3NC(=O)C2CCOCC2)c1C (stereo not drawn)	-14.9%	-2.3	-0.4%	-7.9%	-18.0	-15.1%
O=C(Nc1cccc(S(=O)(=O)N2CCCCC2)c1)C1=NN(c2ccccc2)C(=O)CC1	6.57µM*	x	x	-13.1%	x	5.22µM*
CC(=O)Oc1ccccc1N(C(C)=O)S(=O)(=O)c1ccc(C)cc1	u	-3.9	x	-4.3%	24.8	11.2%
O=C1c2ccccc2C(=O)C1c1nccc2ccccc12	8.7%	41.1*	-0.1%	7.1%	96.7*	71.3%
Nc1nc(N)c(CCCCc2ccccc2)c(N)n1	x	x	-8.3%	x	x	x
O=C1c2ccccc2N[C@H](c2cc(Cl)cc(Cl)c2O)N1CCc1ccccn1	x	x	-8.2%	x	x	x
